This is an account of results in PubChem BioAssay.

Structures are written as SMILES.

In this assay the target is NADPH oxidase 5 (Homo sapiens) (UniProt Q96PH1). Kind of assay: NOX5-dependent H2O2 signal modulators, primary screen, NOX inhibitor project, cell-based, HEK293-NOX5, Amplex Red fluorescence (AID 1161). The note with it: HEK293-NOX5, ionomycin, 45 min, higher = more signal.
NADPH oxidase 5 (Homo sapiens), sequence (Q96PH1 whole entry, looked up): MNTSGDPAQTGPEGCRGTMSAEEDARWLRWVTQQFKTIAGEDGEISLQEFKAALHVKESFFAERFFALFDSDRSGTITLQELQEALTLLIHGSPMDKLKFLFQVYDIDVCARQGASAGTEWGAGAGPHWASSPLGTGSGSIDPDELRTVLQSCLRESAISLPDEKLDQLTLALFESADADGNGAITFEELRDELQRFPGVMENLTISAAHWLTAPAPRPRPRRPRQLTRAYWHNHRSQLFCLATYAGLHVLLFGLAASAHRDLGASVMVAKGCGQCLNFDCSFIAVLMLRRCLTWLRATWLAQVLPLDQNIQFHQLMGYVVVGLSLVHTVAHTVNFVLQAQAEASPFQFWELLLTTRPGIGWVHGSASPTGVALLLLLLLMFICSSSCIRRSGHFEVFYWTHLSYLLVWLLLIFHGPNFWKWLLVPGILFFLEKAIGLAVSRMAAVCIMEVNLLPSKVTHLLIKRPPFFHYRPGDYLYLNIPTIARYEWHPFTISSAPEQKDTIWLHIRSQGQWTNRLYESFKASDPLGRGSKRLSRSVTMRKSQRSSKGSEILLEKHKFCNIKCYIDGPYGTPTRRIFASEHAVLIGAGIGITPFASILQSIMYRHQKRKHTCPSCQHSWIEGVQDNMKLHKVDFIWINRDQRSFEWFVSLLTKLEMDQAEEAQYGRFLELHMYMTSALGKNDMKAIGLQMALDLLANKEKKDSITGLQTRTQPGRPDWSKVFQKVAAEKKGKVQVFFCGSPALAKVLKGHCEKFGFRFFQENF
On to `CCCC[C@@H](O)C1=C(COC)Cn2c(=O)n(-c3ccccc3)c(=O)n2[C@H]1CO`, for which the z-score is 0.716.
The same measure for `CCN(CC)c1ccc(N2CC=CC34O[C@@H]5C=CCOC(=O)[C@@H]5[C@H]3C(=O)N(CCCO)[C@@H]4C2=O)cc1` (some centres undefined): 0.785; for `COCCOC(=O)N1C(=O)[C@@]2(c3cc(C#CCC(C(=O)OC)C(=O)OC)ccc31)[C@H](c1ccc(OCCO)cc1)N1[C@H](c3ccccc3)[C@H](c3ccccc3)OC(=O)[C@H]1[C@@H]2C(=O)N1CCCCCCC1`: 2.28.
To `CCOC(=O)C1=CC[C@@H](c2ccc(F)cc2)N(S(=O)(=O)c2ccc(C)cc2)[C@H]1c1ccc([N+](=O)[O-])cc1` belongs 1.4; to `COC(=O)c1c(CC[C@@H](CO)NC(=O)N[C@@H](Cc2ccccc2)Cn2cc(-c3cncn3C)nn2)oc(C(C)=O)c1C(=O)OC`, -3.3.
To `O=C(NCCO)C1=C[C@H](Oc2ccccc2I)[C@@H](O)[C@H](NCc2ccc(F)cc2)C1` belongs -3.29; to `CCCCN1CC=CC23O[C@@H]4/C=C\CCC(C)OC(=O)C4[C@H]2C(=O)N(C(C)CO)[C@@H]3C1=O` (some centres undefined), 1.27.
Consider `CC(C)C[C@@H]1NC(=O)C([C@@H](C)OCc2ccccc2)NC(=O)[C@@]23C(=O)N[C@@H](Cc4ccccc4)C2[C@H](C)[C@@]2(C)O[C@H]2C3/C=C/CC/C=C/CNC1=O` (some centres undefined), for which the z-score is -0.24.
To `COCCOC(=O)N1C(=O)[C@@]2(c3cc(C#CCCO)ccc31)[C@H](C(=O)N1CCc3cc(OC)c(OC)cc3C1)[C@H]1C(=O)O[C@H](c3ccccc3)[C@H](c3ccccc3)N1[C@@H]2c1ccccc1OCCO` belongs -0.204.
